# Laboratory results published in PubChem BioAssay AID504332 (National Center for Advancing Translational Sciences (NCATS), 2011).
# Among all 350,000 compounds or so, about 31,000 (8.9%) were called active. Inconclusive results (about 15%) are left out. Calls follow the shape of the dose curve; as a rule, active = well fitted inhibition curve with a large enough effect; inconclusive = small, poorly fitted or top-dose-only effect; inactive = no such curve, though single readings can be large or run the other way. Only a selection was taken, and actives are over-represented in it overall.
# Target: Histone-lysine N-methyltransferase EHMT2 (Homo sapiens) (UniProt Q96KQ7)
# Sequence (Q96KQ7 913-1193 limits assumed): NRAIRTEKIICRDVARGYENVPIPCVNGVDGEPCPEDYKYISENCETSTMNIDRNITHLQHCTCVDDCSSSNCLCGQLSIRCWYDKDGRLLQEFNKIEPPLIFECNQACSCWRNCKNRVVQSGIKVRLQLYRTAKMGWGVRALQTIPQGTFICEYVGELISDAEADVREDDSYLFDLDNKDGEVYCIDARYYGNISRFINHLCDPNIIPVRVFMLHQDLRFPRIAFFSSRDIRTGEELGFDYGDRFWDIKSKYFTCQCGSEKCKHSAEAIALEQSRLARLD
# Assay: qHTS Assay for Inhibitors of Histone Lysine Methyltransferase G9a; also: nearly all actives have a fitted effect of over 75% in size
# Settings: G9a H3K9 monomethylation, AlphaScreen, 2 h; series mostly up to 59 µM; activity, negative = inhibition: at the top concentration
# Source text: Methylated lysines, on the N-terminal tails of histone proteins serve as epigenetic markers to recruit factors that can then modify local chromatin structure to lead to functional consequences. G9a and other members of the SUV39 family of the SET domain-containing superfamily of histone lysine methyltransferases (HMT) have been identified to specifically methylate Lys9 of histone H3 (H3K9). G9a catalyzes the mono- and di-methylation of H3K9 in mammalian euchromatic regions, where the resulting H3K9me2 is indicative of transcriptional repression. […] The inhibition of G9a will result in transcriptional activation and work synergistically with DNA methyltransferase and histone deacetylase inhibitors, to kill cancer cells. This qHTS assay for identification of G9a inhibitors is a chemiluminescence based AlphaScreen (PerkinElmer). Methylation of biotinylated-histone peptide is measured through specific antibody-based detection, in conjunction with streptavidin-coated donor and anti-IgG antibody-coated acceptor beads. The method is particularly well suited for detection of inhibitors acting by the desired histone peptide competitive mechanism and is applicable to testing other HMTs. Although AlphaScreen has significant advantages with its utility in a variety of epigenetic target assays, the primary screening data provided in this deposition should be used with caution due to the prevalence of screening artifacts. An AlphaScreen counterscreen is highly recommended to be run against any putative actives to eliminate non specific artifacts. Alternatively, one can use other AlphaScreen assays in PubChem to filter out promiscuous hits. Quinn et al. A chemiluminescence-based method for identification of histone lysine methyltransferase inhibitors. Mol Biosyst 6(5): 782-8. 2010. PMID: 20567762 [2] Baell,Holloway. New substructure filters for removal of pan assay interference compounds (PAINS) from screening libraries and for their exclusion in bioassays. J Med Chem. 53(7):2719-40. 2010. PMID: 20131845 NIH Molecular Libraries Probe Production Network [MLPCN] NIH Chemical Genomics Center [NCGC] Structural Genomics Consortium (SGC) NIH Grant: 5U54 MH084681-02
# To each well of a 1,536w plate, 2ul of HMT enzyme (final 20nM) were added, using a nanoliter dispenser. The G9a- and GLP-inhibitor BIX-01294 (CID: 25150857) are used as an intraplate control, with a 16-point titration in duplicate. A Kalypsys pin-tool transferred 23nl of library compound solution in DMSO to each well. Following a 15 min incubation of enzyme with compounds at room temperature, 1ul mixture of b-H3K9 peptide substrate (final 500nM) and SAM cofactor (final 20uM) were added. Reactions were allowed to proceed at room temperature for 2 hours. Methylated b-H3K9 peptide product was detected with 0.5 ug/mL rabbit polyclonal anti-monomethyl histone H3K9 antibody (Abcam Inc., Cambridge, MA) and 20 ug/mL each streptavidin-coated donor and anti-rabbit IgG acceptor AlphaScreen beads. Antibody and beads were added in a 1ul dispense, for a final volume of 4ul, and plates were incubated, protected from the light, for 10 min at room temperature. Microplates were then read on an EnVision multilabel plate reader using the 1,536 plate HTS AlphaScreen aperture (excitation time 80 ms, measurement time 240 ms).
# % is scaled to controls: 0 for no effect and ±100 for the full control effect; potency is read from the fitted curve at half-maximal effect.
SMILES,"activity, negative = inhibition",Potency
COc1ccc(Cl)cc1S(=O)(=O)N1CCN(CC(=O)C(C)(C)C)CC1,,44.7 µM (active)
Fc1ccccc1OCCCCn1cncn1,-3.44% (inactive),
CC(C)(C)C1CCc2c(sc(NC(=O)c3ccccc3F)c2C(=O)N2CCCCC2)C1 (stereo not drawn),6.27% (inactive),
COc1cc(/C=N/O)ccc1OCc1ccc([N+](=O)[O-])cc1,-5.67% (inactive),
COc1ccc(C2=NOC(Cn3nc(C(=O)NCc4ccc5c(c4)OCO5)cc3-c3ccccc3)C2)cc1 (stereo not drawn),1.74% [at 2.33 µM] (inactive),
COC(=O)c1ccc(NC(=O)c2cc(S(=O)(=O)N3CCC(C)CC3)cn2C)cc1,4.49% (inactive),
O=C(CSc1ccccc1)Nc1cccc(S(=O)(=O)N2CCCCC2)c1,14.6% [at 12.7 µM] (inactive),
CC(C)(C)N1C(=O)[C@H]2[C@@H](c3ccc(Br)cc3)N3C(=O)N(c4cccc(Cl)c4)C(=O)[C@@]3(C)[C@H]2C1=O,-8.49% [at 2.33 µM] (inactive),
CCC(=O)N1c2ccccc2CC1C(=O)N1CCN(c2ccccc2)CC1 (stereo not drawn),-1.15% (inactive),
CCc1ccccc1N(C)C(=O)C1CCCN(c2ncnc3onc(-c4ccc(F)cc4)c23)C1 (stereo not drawn),-6.79% (inactive),
O=C(c1ccc[nH]c1=S)N1CCN(S(=O)(=O)c2ccc(Br)cc2Cl)CC1,,8.91 µM (active)
Cc1ccc(NC(=O)C(c2ccccc2)N2CCN(C(=O)c3ccco3)CC2)cc1 (stereo not drawn),-37.3% [at 12.7 µM] (inactive),
CCOC(=O)N/N=C/c1cn(Cc2ccccc2Cl)c2ccccc12,2.12% (inactive),
CCS(=O)(=O)N1CCc2cc(C(=O)N3CCN(c4ccccc4OC)CC3)ccc21,12.5% (inactive),
CC(=O)Nc1cccc(C(=O)Nc2nc(C)cs2)c1,24.9% [at 102 µM] (inactive),
COc1cc(NC(=S)NCc2ccc(S(N)(=O)=O)cc2)cc(OC)c1,,17.8 µM (active)
Cc1ccc(N2C(=O)c3ccccc3C2(O)c2ncc[nH]2)cc1 (stereo not drawn),,7.08 µM (active)
Cn1cc(CCC(=O)NCc2ccc3c(c2)OCO3)c2ccccc21,,25.1 µM (active)
CNC(=O)c1ccc(-c2nc(CN3CCc4ccccc43)c(C)o2)cc1,-0.994% [at 12.7 µM] (inactive),
Cc1ccc(Nc2nc(-c3ccc(O)cc3O)cs2)nc1,,10 µM (active)
Cn1ccsc1=NC(=O)c1cc(S(=O)(=O)N2CCOCC2)ccc1Cl,2.99% [at 102 µM] (inactive),

SMILES,"activity, negative = inhibition",Potency
CC(=O)c1ccc(NC(=O)c2ccc(-n3cncn3)c([N+](=O)[O-])c2)cc1,15% [at 102 µM] (inactive),
Cc1ccc(NC(=O)COC(=O)CCc2nc3ccccc3n2-c2ccccc2)c(C)c1,19.1% (inactive),
CCSc1nnc2c(n1)OC(c1ccc(OCC(=O)O)cc1)Nc1ccccc1-2 (stereo not drawn),-45.6% (inactive),
COc1ccc(OC)c2sc(N3CCN(C(=O)C4COc5ccccc5O4)CC3)nc12 (stereo not drawn),-41.3% (inactive),
CCN(CC(=O)Nc1c(F)cccc1F)C(=O)c1ccc(Sc2nncn2C)c([N+](=O)[O-])c1,-3.94% [at 102 µM] (inactive),
Cc1nn2c(=O)cc(COC(=O)c3cccc(NC(=O)COc4ccccc4Cl)c3)nc2s1,16.4% (inactive),
CCOC(=O)N1CCN(C(=O)C2CCN(Cc3ccc(OC)cc3OC)CC2)CC1,,7.94 µM (active)
CCn1cc(C(=O)N2CC=C(c3ccccc3)CC2)c(=O)c2ccc(C)nc21,,79.4 µM (active)
COc1ccc2c(c1)c(=O)c(S(=O)(=O)c1ccc(F)cc1)cn2CC(=O)Nc1ccc(C)cc1C,-0.892% (inactive),
CCCn1c(O)c(CN2CCCC(C)C2)c(C)c(C#N)c1=O (stereo not drawn),,14.1 µM (active)
Cn1ccnc1SCC(=O)Nc1ccc2c(c1)OCCO2,34.5% [at 102 µM] (inactive),
CN(CC#CCC(c1ccccc1)c1ccccc1)C(C)(C)C,-1.78% (inactive),
Cc1ccc(C(=O)Nc2ccc(OCc3cc(=O)n4c(C)csc4n3)cc2)cc1,4.04% (inactive),
COc1c(C)cccc1C(=O)Nc1cc(Cl)ccc1N1CCOCC1,-5.78% [at 12.7 µM] (inactive),
CC(=O)Nc1c(C)nn(-c2ccccc2)c1N1CCC(C(=O)Nc2cc(Cl)ccc2C)CC1,17.8% (inactive),
COc1ccc(OCc2cc(C(=O)N3CCCC3)no2)c2ccccc12,,39.8 µM (active)
O=C(Nc1ccccc1)C1CCN(C(=O)c2ccc(Br)cc2)CC1,-4.25% [at 102 µM] (inactive),
CCN(CC)C(=O)CSc1nc2cc3c(cc2c(=O)n1CCCC(=O)NCc1ccc2c(c1)OCO2)OCO3,0.103% (inactive),
Cc1ccc(C2CC2C(=O)NN)cc1 (stereo not drawn),8.33% [at 102 µM] (inactive),
CCOC(=O)/C(C#N)=C/c1ccc(N2CCCCC2)cc1,442% [at 102 µM] (inactive),
CCN(c1ccccc1)S(=O)(=O)c1ccc(OCC(=O)N2CCCC2)cc1,12.7% [at 2.33 µM] (inactive),

SMILES,"activity, negative = inhibition",Potency
CC(NC(=O)Nc1cccc([N+](=O)[O-])c1)c1ccc2c(c1)OCO2 (stereo not drawn),-49.8% [at 102 µM] (inactive),
O=C(NCc1ccccc1)c1cc(-c2cccc(Cl)c2)on1,-0.805% (inactive),
O=S(=O)(c1ccc(Br)cc1)N1CCC(c2nc3ccccc3[nH]2)CC1,,70.8 µM (active)
CC(C)CN(Cc1c(O)ccc2c(=O)c(-c3ccccc3)coc12)CC(C)C,6.97% [at 102 µM] (inactive),
O=C(NCCN1CCN(C(=O)c2cccc([N+](=O)[O-])c2)CC1)C(=O)NCc1ccc(Cl)cc1,1.83% [at 102 µM] (inactive),
CCCCNC(=O)CCn1c(=S)[nH]c2cc3c(cc2c1=O)OCO3,5.03% [at 0.0925 µM] (inactive),
CNc1nnc(-c2ccco2)s1,6.5% [at 102 µM] (inactive),
O=C(CN1CCN(S(=O)(=O)c2ccc(Cl)s2)CC1)N1CCCCC1,18.1% [at 2.33 µM] (inactive),
O=C(NCC12CC3CC(CC(C3)C1)C2)c1cc2nc(-c3ccccc3)cc(C(F)(F)F)n2n1,-1.06% (inactive),
CCc1nc2onc(C)c2c(=O)n1CC(=O)O,17.4% (inactive),
COC(=O)c1ccc(CSc2nncn2N)cc1,-2.99% [at 102 µM] (inactive),
CCOc1ccc(CNC(=O)c2cccc(Nc3nc4ccccc4n4nnnc34)c2)cc1OC,7.41% (inactive),
O=C(/C=C/c1ccccc1)c1ccccc1O,,44.7 µM (active)
Cc1ccc(NS(=O)(=O)c2ccc(C(=O)NCCCN3CCOCC3)cc2)cc1,-22.7% [at 102 µM] (inactive),
Cn1cc(Cl)c(C(=O)NNC(=S)Nc2cccc(Cl)c2)n1,,15.8 µM (active)
COc1ccccc1OCCOc1ccc(/C=N/n2cnnc2)cc1,-8.1% [at 12.7 µM] (inactive),
O=C(OCC(=O)N1CCc2ccccc21)c1ccc([N+](=O)[O-])cc1,-12.4% [at 2.33 µM] (inactive),
Cc1ccc2nc(N(CCN(C)C)C(=O)C3=COCCO3)sc2c1,,79.4 µM (active)
Cc1ccc(Cl)cc1NC(=O)NC1COc2ccccc2C1 (stereo not drawn),0.91% (inactive),
C/C(=N\NC(=O)Cc1ccc(Cl)cc1)c1ccccn1,32.8% [at 102 µM] (inactive),
O=C(NCc1cccnc1)C(=O)NCC(c1cccnc1)N1CCN(c2ccccc2)CC1 (stereo not drawn),4.02% (inactive),
